RGS4 inhibitor: Inhibitors of Regulator of G Protein Signaling (RGS) 4: qHTS; Regulator of G-protein signaling 4 (Homo sapiens), P49798; Transcreener GDP fluorescence polarization, RGS4-accelerated GTP hydrolysis; Potency, µM (top dose mostly 114 µM), for the others: at the highest dose activity change, negative = inhibition, usual class: inhibitors; hit rate 0.039% among 390,000; AID 504845, 2011; also: potency is read from the fitted curve at half-maximal effect; % is scaled to controls: 0 for no effect and ±100 for the full control effect; nearly all actives have a fitted effect of over 75% in size
Target sequence (P49798 whole entry, looked up): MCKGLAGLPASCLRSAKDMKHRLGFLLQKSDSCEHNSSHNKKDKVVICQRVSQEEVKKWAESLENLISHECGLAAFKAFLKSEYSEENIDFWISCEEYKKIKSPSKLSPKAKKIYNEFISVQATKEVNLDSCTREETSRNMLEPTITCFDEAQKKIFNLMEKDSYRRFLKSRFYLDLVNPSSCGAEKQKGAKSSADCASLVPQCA
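MLSMR compounds (23 nl, pin-transferred) preincubated 10 min at room temperature with a 500nM (2x) first reagent, then RGS4 at 900nM (2x) plus Transcreener GDP mix added; fluorescence polarization (620/688 nm) read before and after 90 min at 30 °C.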
PTHR1 ag: qHTS for PTHR1 Agonists: Primary Screen; Parathyroid hormone/parathyroid hormone-related peptide receptor (Homo sapiens), Q03431; HEK293 GP2 PTHR1 cells, GloSensor cAMP luminescence, 1 h; Potency, µM (titrated, usually from 115 µM), without a hit: at the highest dose activation, hits mostly activators; hit rate 0.075% among 410,000; also: potency is read from the fitted curve at half-maximal effect; nearly all actives have a fitted effect of over 55% in size
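HEK-293-derived GP2 cells expressing PTHR1 and a GloSensor cAMP reporter, 3,000/well, plated overnight, given luciferin plus IBMX (each 0.5 mM as added) for 1 h at 37 °C, then compound for 1 h at 37 °C. Luminescence was read after 15 min at room temperature.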
BRCA1 expr act: qHTS Assay to Identify Small Molecule Activators of BRCA1 Expression; MCF7-BRCA1-FFLuc reporter, luminescence, 48 h; response scale: scaled: vehicle 0%, 10 µM genistein 100%; Potency, µM (highest dose often 46.1 µM), for inactives: at the highest dose activation, actives largely listed as activators; hit rate 1.1% among 380,000; also: potency is read from the fitted curve at half-maximal effect; nearly all actives have a fitted effect of over 80% in size
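Quantitative HTS in MCF7 cells stably reporting BRCA1 expression via firefly luciferase. Compound treatment lasts 48 h at 37 °C in phenol-red free MEM. Activation is expressed relative to genistein at 10 microM and DMSO.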
B2AR arrestin: qHTS assay of beta-arrestin-biased ligands of beta2-adrenergic receptor; Potency, µM (top dose mostly 46.1 µM), for the others: at the highest dose activation, usual class: activators; beta-arrestin recruitment to beta2AR, cell-based reporter; hit rate 0.02% among 330,000;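 also: potency is read from the fitted curve at half-maximal effect; 0% = DMSO controls and full agonism = EC100 isoproterenol or metaproterenol; nearly all actives have a fitted effect of over 65% in size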
DRD3 agonist: qHTS of D3 Dopamine Receptor Agonist: qHTS | D(3) dopamine receptor (Homo sapiens), P35462 | D3R DiscoveRx beta-arrestin cells, luminescence, 90 min | max activation, % | hit rate 0.58% among 410,000 | AID 652048, 2013; in the data active = max activation above about 30%; also: 0% is about no effect
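Agonist mode: compounds and dopamine controls were applied to plated cells for 90 min at 37 degrees C after an overnight attachment at 1500 cells/well. Luminescent read-out followed 30 - 60 minutes at room temperature with DiscoveRx detection reagent.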
D3 antag: qHTS of D3 Dopamine Receptor Antagonist: qHTS; AID 652054, 2013; hit rate 2.5% among 360,000; D3R cells, DiscoveRx beta-arrestin luminescence, antagonist mode; active compounds read low; D(3) dopamine receptor (Homo sapiens), P35462; max response, negative = inhibition, %; in the data active = max response below about -50%; inconclusive = no clear call, values can overlap the other calls; also: % is scaled to controls: 0 for no effect and ±100 for the full control effect
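Cells plated overnight at 1500 cells/well, then exposed to library compounds with dopamine controls for 90 minutes at 37 degrees C. DiscoveRx reagent added for 30–60 minutes at room temperature; luminescence read, quantitative HTS format.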
Active calls of the source: *; i = inactive; ? = inconclusive; · = no result shown; [ ] = remark or other dose. This is a sample that favours compounds with a hit; in the whole collection about 3.7% have one here. Unless noted, calls follow the shape of the dose curve; as a rule, active = well fitted curve in the direction sought with a large enough effect; inconclusive = small, poorly fitted or top-dose-only effect, or another doubt; inactive = no such curve, though single readings can be large; an effect the other way counts as inactive or inconclusive.

SMILES	RGS4 inhibitor	PTHR1 ag	BRCA1 expr act	B2AR arrestin	DRD3 agonist	D3 antag
Nc1[nH]c(C(=O)c2ccccc2)c(-c2ccc(Cl)cc2)c1C(=O)NCc1ccccc1	·	-1%	3%	·	57*	0
CC(=O)c1c(C)nn(CC(=O)NC2CCCN(Cc3ccc(CC(C)C)cc3)C2)c1C (stereo not drawn)	1%	-21%	-35%	0%	9	-9
COC(=O)CNC(=O)COC(=O)c1cc(SC)ccc1Cl	-20%	-12%	-8%	0%	1	-2
CNS(=O)(=O)c1ccc(CNC[C@H]2O[C@@H](n3cc(C)c(=O)[nH]c3=O)C[C@@H]2O)cc1	·	-9%	3%	·	6	12
CC(O)(c1cccc(F)c1)c1nc(-c2cccc(C(F)(F)F)c2)cs1 (stereo not drawn)	·	-15%	-65%	·	-16	-53*
COc1ccc(CN(C)C[C@@H]2OCCCC[C@H](C)Oc3ccc(NC(=O)Nc4ccc(F)cc4)cc3C(=O)N([C@H](C)CO)C[C@H]2C)cc1	·	-13%	-80%	·	4	-14
C[C@H](CO)N1C[C@H](C)[C@H](CN(C)C(=O)Nc2ccc(N3CCN(C)CC3)cc2)OCc2cnnn2CCCC1=O	·	-22%	3%	·	-5	0
Cc1ccc(OCc2ccc(C(=O)Nc3nccs3)o2)cc1	5%	-15%[57.5 µM]	99%	9%	0	23
CCCN1CCC(=O)N(CCSc2ccccc2)CC1	31%	-15%	?	-1%	-21	-6
COc1nc(-c2ccccc2)cc(-c2ccc(OC)c(OC)c2)n1	-18%	0%	-10%	0%	98*	55
S=c1[nH]nc(-c2ccc(Br)o2)n1Cc1ccccc1	-23%	16%[57.5 µM]	-17%	0%	-37	-82*
CC(CNC(=O)c1ccc(Cn2c(=O)c3cccn3c3cccnc32)cc1)c1ccccc1 (stereo not drawn)	17%	-1%	·	·	9	·
Cc1c(C(=O)c2ccccc2)oc2ccc3ccccc3c12	-18%	-11%	10µM*	0%	0	-7
CCn1nc(NS(=O)(=O)c2ccccc2)c2cc3ccc(C)cc3nc21	-2%	-22%	-23%	0%	-5	-63*
CCc1cc2c(-c3ccccc3)cc(=O)oc2cc1OC(C)C(=O)NCC1CCC(C(=O)O)CC1 (stereo not drawn)	-3%	-89%	3%	0%	44*	114
CCOC(=O)c1ccc(Nc2ncnc3ccccc23)cc1	19%	-15%	67%	0%	1	-6
COc1ccc(NC2=Nc3ccccc3CC2)cc1	-11%	i	?	0%	-34	-56*
O=C(NCCC1=CCCCC1)c1cc(COc2c(F)cccc2F)on1	12%	-17%	39%	5%	-3	-10
CCN(CCN(C)C)C(=O)C1CCN(S(=O)(=O)c2c(C)noc2/C=C/c2ccccc2F)CC1	0%	-6%	1%	0%	-2	-54*
COc1ccc(-c2cc(C(=O)Nc3cccc(C(C)=O)c3)no2)cc1	-18%	-1%[57.5 µM]	24%	-1%	4	-8
CN(C)/C=N/c1ncc(C(=O)c2ccc(-c3ccccc3)cc2)s1	?	-33%	-66%	0%	2	5
COc1cccc(OC)c1OCC(O)CN1CCN(c2ccc(F)cc2)CC1 (stereo not drawn)	16%	-14%	3%	-1%	-15	-77*
Cc1ccccc1-c1nc2c(=O)n(C)c(=O)nc-2n(C)n1	-26%	·	-78%	·	·	·
O=C(C1=C[C@H](c2ccc(C(F)(F)F)cc2)C[C@H](OCc2ccc(CO)cc2)O1)N1CCCCCCC1	-12%	i	0%	0%	0	-72*
COc1ccccc1CC(=O)NCc1csc(-c2cccs2)n1	-10%	-14%	11µM*	0%	7	0
CN1CCC(=O)N(CCSc2ccc(Br)cc2)CC1	-10%	19%	68%	0%	-31	-56*

Screens from PubChem.
